Assay results taken from PubChem BioAssay.
Active and inactive are the calls of the source.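 How the source made its calls, unless noted: active means growth inhibition above 50% at the single 2 µM test dose, taken to imply half-maximal potency below 2 µM; inactive means the rest.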

test: antimalarial activity against Dd2 strain (AID 2302);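 further: 0% = DMSO untreated growth and 100% = chloroquine plus artemisinin killed control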; conditions: P. falciparum Dd2 in RBCs, LDH growth readout, 72 h; at 2 µM; hits give high values

Row | SMILES | growth inhibition
1 | O=c1cc(NC[C@@H]2CCC[C@@H]2NCc2ccc(Cl)c(Cl)c2)[nH]c2ccccc12 | 75% (active)
2 | O=C(NCCN1CCN(S(=O)(=O)c2ccc(OC3CCNCC3)c(Br)c2)CC1)c1ccc(Cl)c(Cl)c1 | -3% (inactive)
3 | CCc1ccc(N2C(N)=NC(N)=NC2(C)C)cc1 | -1% (inactive)
4 | CN1CCN(c2ccnc3ccc(NC(=O)Nc4ccc5c(c4)CCCC5=O)cc23)CC1 | 90% (active)
5 | CCOC(=O)c1[nH]c2ccc(F)cc2c1NC(=O)CN1CCN(c2cccc(C(F)(F)F)c2)CC1 | 90% (active)
6 | COc1ccc(CN2CCCN(Cc3cccc(C(=O)Nc4ccc(C)c(F)c4)c3)CC2)cc1 | 10% (inactive)
7 | O=C(NCCCCN1CCC(c2ccc3ccccc3c2O)CC1)c1ccc(-c2ccc(Cl)cc2)cc1 | 99% (active)
8 | CN(C)Cc1ccc(-c2cc3ncnc(Nc4ccc(OCc5cccc(F)c5)c(Cl)c4)c3s2)[nH]1 | 87% (active)
9 | CN(C)CCN(C)Cc1ccc(-c2ccc(NC(=O)c3cccc(Cl)c3)cc2)cc1 | 54% (active)
10 | COc1cc(NC(=O)c2ccc3oc4ccccc4c3c2)ccc1OCCN1CCCCC1 | 11% (inactive)
11 | COc1ccc(CN(C)CCOc2ccc(NC(=O)c3cccc4c(=O)cc(-c5ccccc5)[nH]c34)cc2)cc1OC | 44% (inactive)
12 | CC(=O)Nc1ccc(Nc2c3ccccc3nc3ccccc23)cc1 | 62% (active)
13 | CN1C(=O)C(=O)N(CCCCCON=C(N)N)C1=S | 1% (inactive)
14 | CCN1CCN(CCCNc2ccnc3cc(Cl)ccc23)CC1 | 77% (active)
15 | CS(=O)(=O)CCNCc1cccc(-c2cc3c(Nc4ccc(OCc5ccccc5)cc4)ncnc3cn2)c1 | 26% (inactive)
16 | COc1ccc(CNCc2ccc(-c3ccc(-c4nc5ccc(C(F)(F)F)cc5[nH]4)cc3)cc2)cc1 | 99% (active)
17 | Cc1cc(-c2cccc3c(C(=O)N4CCc5cc6nccc(N7CCN8CCC[C@H]8C7)c6cc54)cccc23)cc(C)n1 | 76% (active)
18 | Nc1nc2c(ncn2COC2COP(=O)(O)OC2)c(=O)[nH]1 (stereo not given) | 54% (active)
19 | O=C(CCN(Cc1ccco1)c1nc(-c2ccc(F)cc2)nc2ccccc12)NC1CC1 | 54% (active)
20 | O=C(Nc1cccc(-c2ccc(-c3nc4ccc(C(F)(F)F)cc4[nH]3)cc2)c1)Nc1ccc(F)c(F)c1F | 99% (active)

Row | SMILES | growth inhibition
21 | Cc1nc(N)nc(N)c1C#CC1CCCC1 | 2% (inactive)
22 | Cn1ncc2ccc(Nc3nccc(-c4ccc5c(c4)c(N)nn5C)n3)cc21 | 96% (active)
23 | Clc1ccccc1CNc1noc(-c2sccc2Br)n1 | 93% (active)
24 | CN1CCC(Oc2cc(CN3CC[C@H](NC(=O)c4ccc(Cl)c(Cl)c4)C3)ccc2I)C1 (stereo not given in full) | 24% (inactive)
25 | CCc1cn2c3c(cc(C(=O)N[C@@H](Cc4ccccc4)[C@H](O)CNC4CCCCC4)cc13)N(CC)S(=O)(=O)CC2 | 98% (active)
26 | CN1CCN(c2nc(NCCNc3ccc([N+](=O)[O-])cc3)c3ccccc3n2)CC1 | 25% (inactive)
27 | O=S(=O)(NCCN1CCCC1)c1ccc(-c2ccc(CN3Cc4ccccc4C3)cc2)s1 | 18% (inactive)
28 | CSc1c(CNCCCNc2cc(=O)c3ccccc3[nH]2)[nH]c2ccccc12 | 21% (inactive)
29 | CN1CCC(NCc2ccc(-c3cccc(S(=O)(=O)NCc4ccccc4)c3)cc2)CC1 | 94% (active)
30 | COc1ccc(-c2ccnc(-c3cccc(-c4ccccn4)n3)c2)cc1 | 84% (active)
31 | CC1CN(c2ccc(C(=O)NCC3CC3)cc2NC(=O)OCc2ccccc2)CC(C)O1 (stereo not given) | 76% (active)
32 | Cc1noc(=O)c2ccc(NC(=O)C(O)(CSc3ccccc3)CC(C)C)cc12 (stereo not given) | 89% (active)
33 | CCCCOP(=O)(COc1ccc(CCN(CC(O)COc2cccc3[nH]c4ccccc4c23)CC(O)COc2cccc3[nH]c4ccccc4c23)cc1)C1CCCCC1 (stereo not given) | 92% (active)
34 | COc1ccc(NC(=O)Nc2cccc(-c3ccncc3)c2)cc1N1CCN(C)CC1 | 57% (active)
35 | CC(=O)c1c[nH]c2ccc(/C=C/C(=O)NC3CCC(CCN4CCc5ccc(C#N)cc5CC4)CC3)cc12 (stereo not given) | 98% (active)
36 | c1ccc(COc2ccnc(NCCCOc3cccc(CN4CCCCC4)c3)c2)cc1 | 51% (active)
37 | Cc1cccc(OCC(=O)Nc2cccc(NC(=O)COc3cccc(C)c3)n2)c1 | 30% (inactive)
38 | Cn1nc(-c2ccccc2F)c2cc(C(=O)Nc3cccnc3)sc21 | 82% (active)
39 | CCN(CC)CCCSc1ccc(-c2ccc(SCCCN(CC)CC)cc2)cc1 | 30% (inactive)
40 | COCCCNc1sc(S(=O)(=O)c2ccccc2)nc1S(=O)(=O)c1ccc(C)cc1 | 44% (inactive)

test: human hepatoma cell viability loss – ATP luminescence, cytotoxicity control for P. falciparum antimalarial project, primary screen (AID 2303;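 active means inhibition above 50%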;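 further: 0% = DMSO wells and 100% = digitonin-killed cells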); conditions: HepG2 viability, 24-48 h, at 10 µM, hits give high values

Row | SMILES | inhibition
41 | O=c1cc(NC[C@@H]2CCC[C@@H]2NCc2ccc(Cl)c(Cl)c2)[nH]c2ccccc12 | 9% (inactive)
42 | O=C(NCCN1CCN(S(=O)(=O)c2ccc(OC3CCNCC3)c(Br)c2)CC1)c1ccc(Cl)c(Cl)c1 | 1% (inactive)
43 | CCc1ccc(N2C(N)=NC(N)=NC2(C)C)cc1 | 51% (active)
44 | CN1CCN(c2ccnc3ccc(NC(=O)Nc4ccc5c(c4)CCCC5=O)cc23)CC1 | 8% (inactive)
45 | CCOC(=O)c1[nH]c2ccc(F)cc2c1NC(=O)CN1CCN(c2cccc(C(F)(F)F)c2)CC1 | 12% (inactive)
46 | COc1ccc(CN2CCCN(Cc3cccc(C(=O)Nc4ccc(C)c(F)c4)c3)CC2)cc1 | 49% (inactive)
47 | O=C(NCCCCN1CCC(c2ccc3ccccc3c2O)CC1)c1ccc(-c2ccc(Cl)cc2)cc1 | 84% (active)
48 | CN(C)Cc1ccc(-c2cc3ncnc(Nc4ccc(OCc5cccc(F)c5)c(Cl)c4)c3s2)[nH]1 | 53% (active)
49 | CN(C)CCN(C)Cc1ccc(-c2ccc(NC(=O)c3cccc(Cl)c3)cc2)cc1 | 50% (active)
50 | COc1cc(NC(=O)c2ccc3oc4ccccc4c3c2)ccc1OCCN1CCCCC1 | 12% (inactive)
51 | COc1ccc(CN(C)CCOc2ccc(NC(=O)c3cccc4c(=O)cc(-c5ccccc5)[nH]c34)cc2)cc1OC | 13% (inactive)
52 | CC(=O)Nc1ccc(Nc2c3ccccc3nc3ccccc23)cc1 | 41% (inactive)
53 | CN1C(=O)C(=O)N(CCCCCON=C(N)N)C1=S | 21% (inactive)
54 | CCN1CCN(CCCNc2ccnc3cc(Cl)ccc23)CC1 | 7% (inactive)
55 | CS(=O)(=O)CCNCc1cccc(-c2cc3c(Nc4ccc(OCc5ccccc5)cc4)ncnc3cn2)c1 | 3% (inactive)
56 | COc1ccc(CNCc2ccc(-c3ccc(-c4nc5ccc(C(F)(F)F)cc5[nH]4)cc3)cc2)cc1 | 75% (active)
57 | Cc1cc(-c2cccc3c(C(=O)N4CCc5cc6nccc(N7CCN8CCC[C@H]8C7)c6cc54)cccc23)cc(C)n1 | 13% (inactive)
58 | Nc1nc2c(ncn2COC2COP(=O)(O)OC2)c(=O)[nH]1 (stereo not given) | 7% (inactive)
59 | O=C(CCN(Cc1ccco1)c1nc(-c2ccc(F)cc2)nc2ccccc12)NC1CC1 | -12% (inactive)
60 | O=C(Nc1cccc(-c2ccc(-c3nc4ccc(C(F)(F)F)cc4[nH]3)cc2)c1)Nc1ccc(F)c(F)c1F | 45% (inactive)

Row | SMILES | inhibition
61 | Cc1nc(N)nc(N)c1C#CC1CCCC1 | 68% (active)
62 | Cn1ncc2ccc(Nc3nccc(-c4ccc5c(c4)c(N)nn5C)n3)cc21 | 48% (inactive)
63 | Clc1ccccc1CNc1noc(-c2sccc2Br)n1 | 0% (inactive)
64 | CN1CCC(Oc2cc(CN3CC[C@H](NC(=O)c4ccc(Cl)c(Cl)c4)C3)ccc2I)C1 (stereo not given in full) | 68% (active)
65 | CCc1cn2c3c(cc(C(=O)N[C@@H](Cc4ccccc4)[C@H](O)CNC4CCCCC4)cc13)N(CC)S(=O)(=O)CC2 | 8% (inactive)
66 | CN1CCN(c2nc(NCCNc3ccc([N+](=O)[O-])cc3)c3ccccc3n2)CC1 | 37% (inactive)
67 | O=S(=O)(NCCN1CCCC1)c1ccc(-c2ccc(CN3Cc4ccccc4C3)cc2)s1 | 19% (inactive)
68 | CSc1c(CNCCCNc2cc(=O)c3ccccc3[nH]2)[nH]c2ccccc12 | 0% (inactive)
69 | CN1CCC(NCc2ccc(-c3cccc(S(=O)(=O)NCc4ccccc4)c3)cc2)CC1 | 72% (active)
70 | COc1ccc(-c2ccnc(-c3cccc(-c4ccccn4)n3)c2)cc1 | 44% (inactive)
71 | CC1CN(c2ccc(C(=O)NCC3CC3)cc2NC(=O)OCc2ccccc2)CC(C)O1 (stereo not given) | -5% (inactive)
72 | Cc1noc(=O)c2ccc(NC(=O)C(O)(CSc3ccccc3)CC(C)C)cc12 (stereo not given) | -15% (inactive)
73 | CCCCOP(=O)(COc1ccc(CCN(CC(O)COc2cccc3[nH]c4ccccc4c23)CC(O)COc2cccc3[nH]c4ccccc4c23)cc1)C1CCCCC1 (stereo not given) | 7% (inactive)
74 | COc1ccc(NC(=O)Nc2cccc(-c3ccncc3)c2)cc1N1CCN(C)CC1 | 9% (inactive)
75 | CC(=O)c1c[nH]c2ccc(/C=C/C(=O)NC3CCC(CCN4CCc5ccc(C#N)cc5CC4)CC3)cc12 (stereo not given) | 11% (inactive)
76 | c1ccc(COc2ccnc(NCCCOc3cccc(CN4CCCCC4)c3)c2)cc1 | 22% (inactive)
77 | Cc1cccc(OCC(=O)Nc2cccc(NC(=O)COc3cccc(C)c3)n2)c1 | -3% (inactive)
78 | Cn1nc(-c2ccccc2F)c2cc(C(=O)Nc3cccnc3)sc21 | 5% (inactive)
79 | CCN(CC)CCCSc1ccc(-c2ccc(SCCCN(CC)CC)cc2)cc1 | 38% (inactive)
80 | COCCCNc1sc(S(=O)(=O)c2ccccc2)nc1S(=O)(=O)c1ccc(C)cc1 | 7% (inactive)
